About 79,000 compounds went through this panel and 15% of them were active in at least one assay; those are over-represented in the sample as a whole. Cut-off read from the data, not from the text of the source: active = growth inhibition above about 70%; inactive = the rest.
What was measured:
[1] = NCI Yeast Anticancer Drug Screen. Data for the rad50 strain (AID 155);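 note: 0% = growth of vehicle-only cultures of the same strain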; conditions: S. cerevisiae rad50 strain growth inhibition; at 50.0 µM; stronger effect = higher value
Outline: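 A DNA repair-deficient yeast mutant serves as the test organism; compound-induced growth inhibition is calculated against vehicle-treated cells.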

[2] = NCI Yeast Anticancer Drug Screen. Data for the mec2-1 strain (AID 157); conditions: S. cerevisiae mec2-1 strain, at 50.0 µM, stronger effect = higher value
Outline: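 Yeast mec2-1 mutant treated with compound. Readout: growth inhibition vs vehicle controls.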

[3] = NCI Yeast Anticancer Drug Screen. Data for the sgs1 mgt1 strain (AID 161);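 note: 0% = growth of cultures given vehicle only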; conditions: S. cerevisiae sgs1 mgt1 strain, at 50.0 µM, stronger effect = higher value
Outline: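 Test agents were incubated with a DNA-repair-mutant yeast strain. Growth was then read and compared against vehicle-treated controls.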

[4] = NCI Yeast Anticancer Drug Screen. Data for the cln2 rad14 strain (AID 165);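 note: 0% = growth equal to vehicle treated cultures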; conditions: S. cerevisiae cln2 rad14 strain, at 50.0 µM, stronger effect = higher value
Outline: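 cln2 rad14 yeast strain; compound exposure; growth inhibition read vs vehicle controls.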

[5] = NCI Yeast Anticancer Drug Screen. Data for the bub3 strain (AID 167); conditions: S. cerevisiae bub3 mutant strain, at 50.0 µM, stronger effect = higher value
Outline: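 Inhibition values come from growth of compound-treated mutant yeast normalised to vehicle-treated controls.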

[6] = NCI Yeast Anticancer Drug Screen. Data for the mlh1 rad18 strain (AID 175); conditions: S. cerevisiae mlh1 rad18 strain growth inhibition; at 50.0 µM; stronger effect = higher value
Outline: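 Yeast w/ defined DNA-repair lesions; compound exposure; growth vs vehicle controls → % inhibition.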

Measured: growth inhibition

C=C(C)COc1ccc(C2OCC(CC)C(CCC)O2)cc1 (stereo not given)
inactive: [1] -4.3% | [2] -10.6% | [3] -7.5% | [4] -45% | [5] 5% | [6] -9.25%

C[C@]12CC[C@@H]3c4ccc(OS(=O)(=O)O)cc4CC[C@H]3[C@@H]1CCC2=O
inactive: [1] 22.2% | [2] -0.4% | [3] 12.2% | [4] 18.4% | [5] 23.6% | [6] 3.15%

NCCCn1[nH]c(=O)c2ncccc2c1=O
inactive: [1] -60.1% | [2] -28.8% | [3] -11.7% | [4] -91.5% | [5] -21.6% | [6] -18.7%

BrCCCOc1ccccc1
inactive: [1] -23.7% | [2] -32.8% | [3] -5.65% | [4] -2.9% | [5] -2.4% | [6] 0.7%

COc1cc(CC2c3cc(OC)c(OC)cc3CCN2C)c(Oc2cc3c(cc2OC)-c2c(OC)c(OC)c(OC)c4c2C(C3)N(C)CC4)cc1OC (stereo not given)
inactive: [1] 9.7% | [2] -0.95% | [3] -7.05% | [4] 13.8% | [5] 0.3% | [6] 1.2%

CS(C)=O.CS(C)=O.[Cl][Ru+2][Cl].[NH-]c1ccccc1[NH-]
inactive: [1] 38.6% | [2] 7.6% | [3] 34.4% | [4] 23.8% | [5] -1.9% | [6] 27.8%

CCCCCCN1CCc2c(C)c(C#N)c3nc4ccccc4n3c21
inactive: [1] -8.45% | [2] -8.05% | [3] -0.95% | [4] 10.9% | [5] 19.1% | [6] 21.8%

CC(Br)CCc1ccccc1Br (stereo not given)
inactive: [1] 3.95% | [2] -8.9% | [3] -2.95% | [4] -39.5% | [5] 19.9% | [6] 10.7%

N/C(=N\O)c1ccccc1
inactive: [1] 27.1% | [2] 0.6% | [3] 13.7% | [4] 15.3% | [5] 4.35% | [6] 23.1%

O=c1c(SCc2ccccc2Cl)c(SCc2ccccc2Cl)cnn1-c1ccccc1
inactive: [1] 10.7% | [2] -3.05% | [3] 12.6% | [4] 23.4% | [5] 7.15% | [6] 1.45%

CN1CN=C(Sc2ccc(Cl)cc2[N+](=O)[O-])NC1
inactive: [1] -22.2% | [2] -35.9% | [3] -22.1% | [4] -5% | [5] -6.9% | [6] -11.7%

CCN(CC)c1ccc(NC(=O)CCl)cc1
inactive: [1] -3.95% | [2] -12.5% | [3] -13% | [4] 1.45% | [5] -15.8% | [6] 8.2%

Cc1cc(C)c(C2CC(O)C(CO)O2)cc1C (stereo not given)
inactive: [1] -2% | [2] -20.9% | [3] -10.1% | [4] 14.1% | [5] -3.35% | [6] 21.4%

CCCC(=O)OC(CCC1CCCO1)CCC1CCCO1 (stereo not given)
inactive: [1] 0.3% | [2] -14.9% | [3] 10.4% | [4] 23.9% | [5] -6.35% | [6] 19.6%

OCC(O)C(O)C(O)c1nn(-c2ccccc2)c2nc3ccccc3nc12 (stereo not given)
inactive: [1] 3.6% | [2] 1.3% | [3] 3.4% | [4] 7.15% | [5] 11.3% | [6] 17.2%

CC(O)C(O)C(O)C1OC1=O (stereo not given)
inactive: [1] 0.95% | [2] -9.8% | [3] 0.75% | [4] -43% | [5] -8.9% | [6] -1.05%

CCC1(C(=O)OC)CCc2c(OC)ccc(OC)c2C1=O (stereo not given)
inactive: [1] -8.65% | [2] -9.35% | [3] 0.1% | [4] 3.25% | [5] -12.9% | [6] -46.8%

CC(=O)N(C)c1cccc2cccc(S(=O)(=O)O)c12
inactive: [1] -18.2% | [2] -19.1% | [3] -17.1% | [4] -59.2% | [5] -2.05% | [6] -15.3%

O=C(O)CCC(=O)CCC(=O)c1ccc(O)c2ncccc12
inactive: [1] -6.55% | [2] 6.2% | [3] 16.8% | [4] 26.5% | [5] 16.2% | [6] 21.5%

COc1ccc(-n2cc3c(=O)nccc-3c3ccccc32)cc1OC
inactive: [1] -9.3% | [2] -12.8% | [3] 1.2% | [4] -10.6% | [5] -18.6% | [6] -0.6%
